The text below walks through data of PubChem BioAssay (NCI).

“And” between values parts separate entries of the source, which are not always exact repeats. Equal entries are not always repeated. The panel holds about 83,000 compounds, 20% with a hit somewhere; the sample as a whole holds those more often.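 Note: values are percent growth. 100 is the growth of untreated cells, values between 100 and 0 indicate rising inhibition; between -100 and 0 indicates cell death.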 The source made the active and inactive calls. How the source made its calls: active means growth percent below 10; inactive means the rest.

The subject of this assay is HL-60(TB) leukemia. Description: NCI-60 one-dose screen, 48 h (100 = growth as untreated, 0 = no growth, -100 = all killed). As to conditions: 10 µM unless noted.
As to `COc1ccc(-c2nc3cc(C)ccc3n2CC(=O)N=Nc2c(O)[nH]c3ccc(OC)cc23)cc1`, the growth is -62.1% (active).
Consider `O=C(CCl)Nc1ccc(C(=O)/C=C/c2cc3ccccc3nc2Cl)cc1`, for which the growth was -17.4% (active) and 30.5% (inactive).
Then `CS(=O)(=O)Nc1cccc(-n2cnc3cc(-c4ccc(O)cc4)ccc32)c1`, with 7.73% (active); and `CC1CN(c2oc(-c3ccc([N+](=O)[O-])cc3)nc2C#N)CC(C)O1` (stereo not drawn), with 95% (inactive); and `CS(=O)(=O)Nc1cc(-c2ccc3ncnc(Nc4ccc(OCc5cccnc5)c(Cl)c4)c3c2)cnc1Cl`, with -59.5% (active).
Regarding `COCOc1cc2oc(C(=O)N[C@@H](Cc3ccccc3)C(O)C(=O)NCc3ccccc3)c(C)c(=O)c2cc1OCOC` (stereo partly drawn), the growth was 96.5% (inactive).
Turning to `COc1ccccc1NC(=O)N/N=C/c1c[nH]c2ccccc12`, the growth is 5.87% (active).
As to `COc1cc(Nc2nc(O)c(/C=C3\C=Nc4ccccc43)s2)cc(OC)c1OC`, the growth is -16% (active).
Take `O=C1NC2C=CC=CC2/C1=C1/SC(=S)N(C2CC(=O)N(c3ccc(Br)cc3)C2=O)C1=O` (stereo not drawn): the growth is 58.9% (inactive).
`CCCCNc1ccc2c3c(cccc13)C(=O)N(c1cccc(-c3nn(-c4ccccc4)cc3-c3nc4ccccc4s3)c1)C2=O`: the growth is 106% (inactive).
Take `NNc1ncnc2sc3c(c12)CCN(Cc1ccccc1)C3`: the growth is 18.8% (inactive).
Take `COc1cc(C2CC(c3cc(OC)c(OC)c(OC)c3)=NN2C(C)=O)ccc1OCc1ccc(F)cc1` (stereo not drawn): the growth was 37.3% (inactive).
Then `COc1ccc(/C=C2\C(=O)Nc3ccc(Cl)cc32)cc1OCc1ccccn1`, with 64.7% (inactive).
